From PubChem BioAssay AID588719 (Southern Research Specialized Biocontainment Screening …, 2011) come the findings set out here.

SMILES strings stand for the structures. About 920 (61%) of roughly 1,500 compounds were called active. How the calls were made is not given here. So high a share suggests a set chosen from earlier hits. This is one part of the list. Entries that show only a call come without a potency. Potency and affinity values are given separately.

A short description of the test: Vero 76 cell cytotoxicity, dose response, cytotoxicity control for VEEV inhibitor project (AID 588719). To be noted: Vero 76 cells viability, cytotoxicity counter-screen; series mostly up to 25 µM. (In general: A counterscreen serves to expose hits that act by an unwanted route or on another target.)
On to `Cc1cc(NC(=O)c2ccc3nccnc3c2)ccc1Br`, for which the compound was called inactive.

As to `C[C@@H]1CCCCO[C@H](CN(C)C(=O)NC2CCCCC2)[C@@H](C)CN([C@H](C)CO)C(=O)c2cc(NC(=O)c3ccccc3)ccc2O1`, the compound was called inactive.

For the compound `COc1cccc(CNC(=O)c2cc3oc4ccccc4c3n2C)c1OC`, the call was inactive.

On to `CCC1(c2ccccc2)NC(=S)N(c2ccc(C)cc2)N1` (centres undefined), for which the result was inactive.

For the compound `O=C(COC(=O)CCC(=O)c1ccc(F)cc1)NCc1ccccc1Cl`, the result was inactive.

Turning to `O=C(Nc1ccc(C(=O)OC[C@@H]2CCCN3CCCC[C@H]23)cc1)c1cccc(Br)c1`, the compound was classed as inactive.

Regarding `CCCCC(=O)NC(c1ccc(Cl)cc1Cl)c1ccc2cccnc2c1O` (centres undefined), the compound was classed as inactive.

Turning to `CCC(=O)OC1CCC2C3CCC4CC(=O)C=CC4(C)C3CCC12C` (centres undefined), the call was inactive.

Take `CNCCNC[C@H](Cc1cccc2ccccc12)NCCc1ccccc1`: the outcome was inactive.

On to `Cc1cccc2sc(N(CCCN(C)C)C(=O)c3ccco3)nc12`, for which the call was inactive.

For the compound `CCOC(=O)c1c(C)oc2ccc(OCc3cc(C(=O)OC)oc3C)cc12`, the compound was called inactive.

As for `C=C(C)COc1ccc(-c2nc(N)ncc2-c2ccc(Br)cc2)c(O)c1`, the compound was classed as inactive.

Consider `C=CCC1(CCCCC)C(=O)NC(=S)NC1=O`, for which the compound was classed as inactive.

As to `Oc1c(C(Nc2nc3ccccc3s2)c2ccco2)ccc2cccnc12` (centres undefined), the outcome was inactive.

For `O=CC1=C(c2ccccc2)Oc2ccccc2O1`, the call was inactive.

`Cc1ccc(S(=O)(=O)c2ccsc2NC(=O)c2ccccc2)cc1`: the compound was classed as inactive.

On to `Cc1ccc(NC(=O)Nc2ccno2)cc1`, for which the call was inactive.

With `Cc1cc(N/N=C/c2cccc([N+](=O)[O-])c2)nc(-n2nc(C)cc2C)n1`, the call was inactive.

For the compound `CC(C)(C)OC(=O)[C@H](Cc1ccccc1)NC(=O)c1nc[nH]c1C(=O)NC1CCN(C(=O)OC(C)(C)C)CC1`, the outcome was inactive.

Take `CC1(C)CC(=O)/C(=N/Nc2ccc(Cl)cc2)CO1`: the result was inactive.

In the case of `CCCCOc1ccc(C(=O)Nc2ccc(N3CCN(C)CC3)cc2)cc1`, the call was inactive.

On to `CN1CCN(c2ccc(NC(=O)c3cccc(OCc4ccccc4)c3)cc2)CC1`, for which the result was inactive.

As for `CCCn1cnc2c(SCc3ccccc3Cl)nc(N)nc21`, the compound was classed as inactive.

With `CCN(CC)CCCNC(=O)c1oc2ccc(S(=O)(=O)N3CC(C)CC(C)C3)cc2c1C` (centres undefined), the compound was classed as inactive.

`O=C(NCCc1csc(-c2cccnc2)n1)c1ccccc1Br`: the compound was classed as inactive.

On to `Cc1ccccc1-c1n[nH]c(=S)n1/N=C/c1c(C)nn(-c2ccccc2)c1C`, for which the compound was classed as inactive.

As for `COc1ccccc1C1N(c2ccc(Cl)cc2)C(=O)C2CCCN21` (centres undefined), the call was inactive.

For `CNc1nc(Cl)nc2c1ncn2-c1ccccc1`, the call was inactive.

Take `Cc1cc(=O)[nH]c(N/N=C/c2ccc(OC(=O)c3cccnc3)cc2)n1`: the compound was classed as inactive.

For the compound `O=S1(=O)CCC(NC(=S)SCCOc2ccccc2)C1` (centres undefined), the compound was called inactive.

With `Nc1[nH]nc2nc(NCc3ccccc3)c3c(c12)CCN(Cc1ccccc1)C3`, the call was inactive.

With `Cc1ccc(N2C(=O)NC(=O)/C(=C\C=C\c3ccco3)C2=O)cc1`, the compound was called inactive.

Take `CCc1ccc(N2C(=O)NC(=O)/C(=C\C=C\c3ccco3)C2=O)cc1`: the compound was called inactive.

Take `Nc1nc(CN2CCN(c3ccccn3)CC2)nc(Nc2ccc(Cl)cc2)n1`: the compound was classed as inactive.

In the case of `Cc1[nH]c(C)c(S(=O)(=O)N2CCN(c3cccc(C(F)(F)F)c3)CC2)c1C(=O)N1CCCCC1`, the outcome was inactive.

Turning to `COc1ccccc1OCC(=O)Nc1nc2c(s1)CCCC2`, the compound was called inactive.

`O=C1Nc2cc(C(=O)NCCCN3CCOCC3)ccc2S/C1=C/c1cccc(Cl)c1`: the call was inactive.

In the case of `O=C(NCCCN1CCOCC1)c1ccc(/C=C2\Oc3ccccc3N(Cc3ccccc3F)C2=O)cc1`, the compound was called inactive.

For the compound `COC(=O)c1cc(Cl)c(NC(=O)c2ccc(C(C)(C)C)cc2)cc1OC`, the outcome was inactive.

As for `COc1cc(NC(=S)N(C)C)c(OC)cc1Cl`, the compound was classed as inactive.

For `CCc1ccc(-c2cc3c(=O)n(CC(=O)NCCCN4CCN(CC)CC4)nc(C)n3n2)cc1`, the call was inactive.

For `NC(=O)C1=C[C@H](C2CCCCC2)C[C@H](OCc2ccc(CO)cc2)O1`, the compound was classed as inactive.

On to `O=C(NC1CC1)C1=C[C@@H](C2CCCCC2)C[C@@H](OCc2ccc(CO)cc2)O1`, for which the outcome was inactive.

As to `Cc1cccc(NC(=O)C(C)Sc2nc3ccccc3c(=O)n2CCCN2CCOCC2)c1` (centres undefined), the compound was called inactive.

`CC(=O)C1C2c3ccccc3OC1(C)N=c1s/c(=C/c3cn(C)nc3C)c(=O)n12` (centres undefined): the compound was called inactive.

Consider `O=C(NC1CCN(Cc2ccccc2)CC1)c1ccc(Oc2cc(Cl)cc(Cl)c2)o1`, for which the result was inactive.

Take `c1ccc(COC(CN2CCCCCC2)CN2CCCCCC2)cc1`: the outcome was inactive.

`O=C(c1ccc(-c2ccccc2)c(F)c1)C1CCCN(CCO)C1` (centres undefined): the compound was called inactive.

On to `COc1cc2c(cc1OC)C13CCN4CC5=CCOC(CC(=O)O)C(C5CC41)C3N2` (centres undefined), for which the compound was called inactive.

For the compound `Cc1c(-c2ccc(OCc3ccccc3)cc2)nc2ccccc2c1C(=O)O`, the call was inactive.

For the compound `C[C@@H]1CN([C@H](C)CO)C(=O)CCCn2nncc2CO[C@@H]1CN(C)C(=O)Nc1ccc(N2CCCCC2)cc1`, the result was inactive.

Turning to `CC(C)CN(C(=O)COC(=O)/C=C/c1ccc(Cl)c(Cl)c1)c1c(N)n(Cc2ccccc2)c(=O)[nH]c1=O`, the compound was called inactive.

On to `COc1cccc(/C=C/c2n[nH]c(=O)c(C#N)c2C)c1`, for which the result was inactive.

Regarding `O=C1C2C3C=CC(C4CC34)C2C(=O)N1CCCCN1CCN(c2ccc(F)cc2)CC1` (centres undefined), the outcome was inactive.

As to `Cc1ccc(NC(=O)c2ccc(CN3CCN(C)CC3)cc2)cc1Nc1nccc(-c2cccnc2)n1`, the call was inactive.

Consider `COc1ccc(-c2cc(-c3ccc(F)cc3)nc(N3CCN(C)CC3)n2)cc1`, for which the outcome was inactive.

As for `COCC(C)n1c(SCc2cc(=O)n3cc(C)ccc3n2)nc2ccccc2c1=O` (centres undefined), the call was inactive.

Consider `Cc1ccc2oc(=O)c3cnn(CC(=O)Nc4ccccc4N4CCN(C)CC4)c3c2c1`, for which the outcome was inactive.

On to `CC(=O)c1cccc(NC(=O)/C=C/c2ccc([N+](=O)[O-])s2)c1`, for which the compound was classed as inactive.

`Cc1cccc(NC(=O)CSc2nc3ccccc3nc2N2CCCC2)c1`: the result was inactive.

In the case of `COc1cc(NC(=O)c2ccc(-c3cccc([N+](=O)[O-])c3)o2)ccc1NC(=O)C(C)C`, the compound was called inactive.

With `COc1ccc(C(Nc2cccc([N+](=O)[O-])c2)P(=O)(OC(C)C)OC(C)C)cc1` (centres undefined), the compound was called inactive.

On to `O=C1c2cccc3cc([N+](=O)[O-])cc(c23)C(=O)N1c1ccccc1O`, for which the outcome was inactive.

Take `CCCNC(=O)N1CCN(c2nc(C(C)C)c3c(c2C#N)CC(C)(C)OC3)CC1`: the result was inactive.
